Experimental data from PubChem BioAssay AID624288 (National Center for Advancing Translational Sciences (NCATS), 2012).
The campaign covered roughly 340,000 compounds. About 1,400 (0.41%) were called active. Where a call stands in place of a potency, no number is given. Roughly 4% stayed inconclusive and do not appear here. Calls come from the whole dose curve; cell line not stated here. The sample as a whole holds a higher share of actives than the screen did.

Assay: qHTS for Antagonists of gsp, the Etiologic Mutation Responsible for Fibrous Dysplasia/McCune-Albright Syndrome: qHTS; note: nearly all actives have a fitted effect of over 65% in size
Conditions: gsp-mutant cells, cAMP HTRF, 30 min; series mostly up to 76.9 µM
Outline: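 Measurement of cellular cAMP by homogeneous time-resolved fluorescence following a 30 min compound exposure at 37C. The PDE inhibitor […] was present throughout; the assay buffer was DPBS with 0.05% BSA and 0.005% Tween 20.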
Potency is the fitted concentration of half-maximal effect.

Compound | Potency
O=C(Nc1cccc(Br)c1)c1ccc2snnc2c1 | inactive
COc1ccc(CCN2CC(C(=O)OCC(=O)NCc3ccccc3Cl)CC2=O)cc1OC (stereo not drawn) | inactive
CCOc1ccc(NC(=O)c2nc(SCC)ncc2Cl)cc1 | inactive
O=C(N/N=C/c1cccc(Br)c1)c1ccc(N2CCCC2=O)cc1 | 31.6 µM (active)
Cc1ccc(C)c(S(=O)(=O)N(C)c2ccc(OC(=O)C3CCN(C(=O)c4ccc(F)cc4)CC3)cc2)c1 | inactive
CCN(C(=O)C1CCCN(c2nc(-c3ccc(OC)cc3)no2)C1)c1ccc(OC)cc1 (stereo not drawn) | 35.5 µM (active)
CCCc1cc(=O)n2[nH]c(C)c(-c3ccc(Cl)cc3)c2n1 | inactive
COc1ccc(-c2nnc(SCC(=O)Nc3cccnc3Cl)n2C)cc1 | inactive
Cc1ccccc1OCC(=O)Nc1ccc(N2CCN(C(=O)C(C)C)CC2)c(Cl)c1 | 31.6 µM (active)
Cc1nc(Nc2ccccc2C)c2cnn(C)c2n1 | inactive
O=[N+]([O-])c1cc([N+](=O)[O-])c(Oc2cc(F)cc(F)c2F)cc1NN1CCCCC1 | 11.2 µM (active)
Cc1ccnc(NS(=O)(=O)c2ccc(NC(=O)c3oc4ccc(F)cc4c3C)cc2)n1 | 22.4 µM (active)
COc1ccc2sc(-c3ccc(N(C)C)cc3)c(C#CCO)c2c1 | inactive
COc1ccc(C(CNC(=O)c2cc(S(=O)(=O)Nc3cccc(C)c3)ccc2C)N2CCCC2)cc1 (stereo not drawn) | inactive
CC(C)(C)S(=O)(=O)N1Cc2cc(CO)cc(CCO)c2[C@H]1CCO | inactive
COc1ccc(CNCCCNCc2ccc(OC)c(OC)c2)cc1OC | inactive
COC(=O)Cc1c(-c2[nH]c3ccccc3c2CC(=O)OC)[nH]c2ccccc12 | inactive
O=C(Nc1ccc(Cl)cc1)c1cccc(OC(=S)N2CCOCC2)c1 | inactive
COc1cccc(C(=O)Nc2nc3ccc(S(C)(=O)=O)cc3s2)c1 | inactive
Cc1cccc(NC(=O)c2nc(S(=O)(=O)Cc3ccccc3)ncc2Cl)c1 | inactive
CC(=O)Nc1ccc(NC(=O)CSc2nnc(C3CC3)n2-c2ccccc2)cc1 | inactive
CC(=O)N(C1=C(Cl)C(=O)c2ccccc2C1=O)c1ccc(C(=O)O)cc1 | 50.1 µM (active)
O=C1Nc2ccc(Br)cc2/C1=N/N=C/C1=C(N2CCOCC2)C(=C\c2ccccc2)/CC1 | inactive
CN(C)C(=S)N=c1ssc(=S)n1Cc1ccco1 | inactive
O=C1[C@@H]2C(c3cccnc3)=NO[C@@H]2C(=O)N1c1ccc(Cl)cc1Cl | 11.2 µM (active)

Compound | Potency
COc1cccc(CNS(=O)(=O)c2ccc3c(c2)CC(C)N3C(C)=O)c1 (stereo not drawn) | inactive
O=C(CSc1nnc(C2CC2)n1Cc1ccccc1)Nc1cccnc1Cl | 7.94 µM (active)
Cc1cc(C(=O)Nc2c(C)nn(Cc3ccccc3)c2C)on1 | inactive
CN(O)C(=S)c1ccccc1 | inactive
CC(=O)OC1CCC2C3CCC4=C(CC(F)C(=O)C4)C3CCC12C (stereo not drawn) | inactive
CCC(=O)Oc1cccc(C(=O)Nc2ccc(-c3nnc(-c4ccco4)o3)cc2)c1 | 28.2 µM (active)
COc1ccc(-c2ccc3c(c2)C2CC3CCN2CCC#N)cc1 (stereo not drawn) | inactive
COc1ccc(/C=C2\SC(=S)N(CCCC(=O)NC3CCCC3)C2=O)cc1OC | inactive
CC(NC(=O)CCC(=O)N1CCN(S(=O)(=O)c2ccc(Cl)cc2)CC1)c1ccccc1 (stereo not drawn) | inactive
CN(C(=O)c1cccc(NC(=O)Cc2ccc(NC(=O)C3CCCN(C(=O)C4CCCC4)C3)cc2)c1)C1CCC1 (stereo not drawn) | inactive
COc1ccc(S(=O)(=O)N2CCc3ccccc32)cc1C(=O)Nc1cc(S(C)(=O)=O)ccc1Cl | inactive
CSc1ncccc1C(=O)Nc1nc2ccc(F)cc2s1 | 39.8 µM (active)
Cn1nccc1CNC(=O)c1ccnn1C | inactive
Cc1ccc(-c2nn(-c3ccccc3)cc2/C=C2\SC(=S)N(CCCCCC(=O)O)C2=O)o1 | 15.8 µM (active)
COc1ccc(S(=O)(=O)N2C[C@H]3CON(C)[C@H]3C[C@H]2c2cccc(Br)c2)cc1 | inactive
Cc1ccc(S(=O)(=O)CCC(=O)OCC(=O)N(C)Cc2ccccc2)cc1 | inactive
O=S(=O)(O)c1cc2onnc2c2ccccc12 | inactive
CN(C)/N=C/c1cc(Cl)cc([N+](=O)[O-])c1O | inactive
O=C(NN=CC=Cc1ccccc1)C(O)C(O)C(=O)NN=CC=Cc1ccccc1 (stereo not drawn) | inactive
CC(C)[C@@H](C(=O)OCC(=O)c1ccc2c(c1)NC(=O)CO2)N1C(=O)c2ccccc2C1=O | inactive
Cc1ccc2oc(=O)ccc2c1 | inactive
NC(=O)C1(Nc2ccc(-c3ccccc3)cc2)CCCC1 | inactive
Cc1ccc(NC(=O)Nc2cccnc2)cc1 | inactive
CC(=NNC(=S)N1CCCCCC1)c1ccccn1 | inactive
COc1ccc(NC(=O)N2CCCC(c3nc(-c4ccc(F)cc4)no3)C2)cc1 (stereo not drawn) | inactive

Compound | Potency
COc1ccc(/C=C/C(=O)N2CCCC2)cc1OC | inactive
C=CCCC(=O)N1C[C@H]2CON(C)[C@H]2C[C@H]1c1cccc(Nc2ccccc2)c1 | inactive
NC(=O)c1ccc(N2CCCC2)nc1 | inactive
COc1ccc(Cn2c(=O)sc3ccccc32)cc1OC | 11.2 µM (active)
O=C(COC(=O)c1ccc(O)cc1O)NC(=O)c1ccccc1 | inactive
COc1ccc(-c2onc(C)c2-c2ccc3c(c2)OCCO3)c(O)c1 | inactive
O=C(O)C(=Cc1ccccc1[N+](=O)[O-])c1ccccc1 | inactive
Cc1ccc(C)c(S(=O)(=O)N2CCN(CC(=O)Nc3ccc([N+](=O)[O-])cc3)CC2)c1 | inactive
CC/C(=C\c1ccc(Cl)cc1)c1ccncc1 | inactive
O=c1[nH]n(-c2ccc([N+](=O)[O-])cc2)c(=O)c2ccccc12 | inactive
C=CCn1c(=O)n(C)c2c(=O)n(C)c(=O)n(C)c21 | inactive
COc1cc2c(cc1OC)C(Cc1cc(OC)c(OC)cc1[N+](=O)[O-])=NCC2 | inactive
O=C(CCNC(=O)c1ccccc1)Nc1nc2ccccc2s1 | inactive
S=c1[nH]nc(-c2ccncc2)n1/N=C/c1ccccc1Cl | inactive
CC1CCCCC1NCC(=O)Nc1ccccc1C(=O)Nc1ccccc1 (stereo not drawn) | inactive
Cc1cccc(N=Nc2c(C)[nH]n(-c3ccccc3)c2=O)c1 | inactive
NC(=O)c1ncn([C@@H]2O[C@H](CN=C3NS(=O)(=O)c4ccccc43)[C@@H](O)[C@H]2O)n1 | inactive
CN(C(=O)c1ccc(NC(=O)Cc2cccc(NC(=O)C3CCN(C(=O)c4ccccc4)CC3)c2)cc1)C1CC1 | inactive
Nc1nonc1-n1nnc(C(=O)N/N=C/c2c[nH]c3ccccc23)c1-c1ccccc1 | 31.6 µM (active)
Cc1ccc(SCC(=O)N2CCN(c3ccc(F)cc3)CC2)cc1 | inactive
O=C1CC(c2ccccc2)C(=O)N2C(=O)CC(c3ccccc3)C(=O)N12 (stereo not drawn) | inactive
CCSc1nsc(NC(=O)Nc2cccc(C(C)=O)c2)n1 | 25.1 µM (active)
COc1ccc(N=C2C=CC(=O)O2)cc1 | inactive
c1ccc(CNc2ncnc3[nH]ncc23)cc1 | inactive
CSc1ncccc1C(=O)Nc1ccc(C)cn1 | inactive

Compound | Potency
COc1cc(C(=O)N2CCN(S(=O)(=O)c3ccc(C(C)C)cc3)CC2)ccc1OCC(=O)N1CCOCC1 | inactive
CSc1nsc(NC(=O)Nc2ccccc2)n1 | inactive
O=S1(=O)CSCS(=O)(=O)C1 | inactive
Cc1nn(-c2ccccc2)c(C)c1NC(=O)COc1ccc(Cl)cc1Cl | 50.1 µM (active)
CC1C(C)N(C(=O)CCl)c2ccccc2N1C(=O)CCl (stereo not drawn) | inactive
COc1ccc(/C=C/C(=O)OCC(=O)N2CCN(S(=O)(=O)c3ccc(C)cc3C)CC2)cc1OC | inactive
Cc1cccc(CSc2nnc(Cn3c(=O)sc4ccccc43)n2C)c1 | inactive
COc1ccc(/C=N/Nc2cc(N3CCOCC3)nc(C)n2)c(OC)c1 | 35.5 µM (active)
CCCCCCCCNS(=O)(=O)CCNC1CCCCC1 | inactive
Cc1ccc2c(O)c(Cc3ccccc3)c(=O)[nH]c2n1 | inactive
Cc1cccc(CS(=O)(=O)c2ncc(Cl)c(C(=O)Nc3ccc(F)cc3)n2)c1 | 50.1 µM (active)
CCn1nccc1C(=O)Nc1ccc(Cl)c(Cl)c1 | inactive
C(#CCN1CCOCC1)CCCN1CCOCC1 | inactive
CCOC(=O)N1CCN(C(=O)CN(c2ccc(C)c(C)c2)S(=O)(=O)c2ccccc2)CC1 | inactive
Fc1ccccc1/C=N/n1c(-c2cccnc2)n[nH]c1=S | 28.2 µM (active)
O=[N+]([O-])c1ccccc1/C=N/n1c(COc2ccccc2)n[nH]c1=S | inactive
C=CCSc1nsc(NC(=O)Nc2cccc(C(C)=O)c2)n1 | 28.2 µM (active)
COc1ccc(-c2nc(CCNC(=O)c3ccc(Br)o3)cs2)cc1 | 44.7 µM (active)
COC(C[C@@H](O)C[C@@H](O)[C@H](C)OCc1ccccc1)OC | inactive
Cc1cccc(NC(=O)CSc2nnc(-c3ccco3)o2)c1 | inactive
OCCN1CCN(CCO)C1=S | inactive
CC(C)OC(=O)c1ccc(NCc2cc(O)ccc2O)cc1Cl | inactive
CCCCC(=O)NC(c1ccc(OC)c(OC)c1)c1ccc2cccnc2c1O (stereo not drawn) | inactive
